In all, about 410,000 compounds went through this assay and about 6,400 (1.6%) were called active. Not shown: some 20% with an inconclusive outcome. Shown is part of a subset that was picked to be rich in actives. A number with no mark means an inactive call. Calls follow the shape of the dose curve; as a rule, active = well fitted inhibition curve with a large enough effect; inconclusive = small, poorly fitted or top-dose-only effect; inactive = no such curve, though single readings can be large or run the other way.
biological target: Glucagon-like peptide 1 receptor (Homo sapiens) (UniProt P43220); assay: qHTS of GLP-1 Receptor Inverse Agonists (Inhibition Mode); details: HEK293 GLP-1R CRE-luciferase, luminescence, 24 h, GLP-1R form is constitutively active; series mostly up to 38.3 µM; activity change, negative = inhibition: at the top concentration; also: nearly all actives have a fitted effect of over 55% in size
Source text: The overall goal of this project was to develop a novel assay for discovering small molecule ligands for class B1 G protein-coupled receptors (GPCRs). Very few agonists (or inverse agonists in inhibition mode) with generally weak activity for this entire group of physiologically important receptors are known to date. To establish proof-of-principle that this critical bottleneck can be overcome with a suitable screening approach, our studies focused on the class B1 receptor for glucagon-like peptide-1 (GLP-1R), a potential therapeutic target for diabetes and neurodegenerative disease. The assay was developed using a cell-based functional readout. Toward this goal, stably transfected HEK293 cell clones were established that co-express (i) a cAMP-responsive luciferase reporter gene, and (ii) constitutively active GLP-1R that upon ligand interaction inhibit (inverse agonists) the luciferase activity. In addition, two control cell lines were developed: (i) one that express only the cAMP-responsive reporter gene to enable initial exclusion of GLP-1R independent effects of candidate probes; and (ii) one with the reported gene cloned with another constitutively active orphan receptor GPR119 to enable exclusion of GLP-1R independent inhibitor effects of candidate inverse agonists. To that end, this assay was optimized for 1536-well format and screened against the MLSMR. […] NIH Molecular Libraries Probe Production Network [MLPCN] NIH Chemical Genomics Center [NCGC] Grant: NS064851 PI Name: Martin Beinborn, Tufts Medical Center
Six ul of cell suspension (200 cells/uL in DMEM + 10% Nu serum + 1% pen-strep) is dispensed in a white solid 1536-well plate. The plates are incubated for 12 hours at 37 deg C at 5% CO2 followed by addition of 23 nL compounds. After 24 hr incubation at 37 deg C and 5% CO2, 3 uL of luciferase assay detection reagent is added. A luminescence read is obtained on the PerkinElmer Viewlux after 12 min incubation at room temperature.
% is scaled to controls: 0 for no effect and ±100 for the full control effect; potency is read from the fitted curve at half-maximal effect.

Glucagon-like peptide 1 receptor (Homo sapiens), sequence (P43220 whole entry, looked up): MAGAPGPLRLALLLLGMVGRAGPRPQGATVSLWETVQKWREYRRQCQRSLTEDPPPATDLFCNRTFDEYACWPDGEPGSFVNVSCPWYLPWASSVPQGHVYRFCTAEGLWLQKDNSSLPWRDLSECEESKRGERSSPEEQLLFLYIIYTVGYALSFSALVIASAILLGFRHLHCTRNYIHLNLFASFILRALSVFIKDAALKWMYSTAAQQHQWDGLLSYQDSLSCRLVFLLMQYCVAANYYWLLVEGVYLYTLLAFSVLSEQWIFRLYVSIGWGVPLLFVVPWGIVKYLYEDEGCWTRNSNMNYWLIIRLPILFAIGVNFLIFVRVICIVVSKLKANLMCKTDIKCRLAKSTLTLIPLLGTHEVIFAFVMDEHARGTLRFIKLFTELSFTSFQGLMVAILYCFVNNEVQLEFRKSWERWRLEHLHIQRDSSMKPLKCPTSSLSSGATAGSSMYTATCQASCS

SMILES | activity change, negative = inhibition [%] | Potency
CCN(CC)S(=O)(=O)c1ccc(N2CCCC2)c(NS(=O)(=O)c2cccs2)c1 | -8.52 | –
CN1OC[C@@H]2CN(C(=O)c3cccnc3)[C@H](c3ccc(N4CCCCC4)cc3)C[C@@H]21 | 22.9 | –
CCOc1ccc(NS(=O)(=O)c2ccc(C(=O)NCC(c3ccccc3OC)N3CCCC3)cc2)cc1 (stereo unspecified) | – | 11.2 µM (active)
CCOC(=O)C1=CC[C@@H](c2ccncc2)N(S(=O)(=O)c2ccc(C)cc2)C1 | -10.5 | –
CN1OC[C@@H]2CN(C(=O)C(C)(C)C)[C@H](c3ccc(-n4ccnc4)cc3)C[C@@H]21 | 13.5 | –
Cc1ccc(S(=O)(=O)NC(=O)Nc2nc(-c3ccc(F)c(F)c3)cs2)cc1 | 5.25 | –
CC(C)N(C(=O)[C@H]1C[C@H](CC(=O)NCCC2=CCCCC2)C(=O)N2CCc3c([nH]c4cc(CCC(=O)N(C)C)ccc34)[C@]12C)C(C)C | -32.8 | –
CCc1nc2c(=O)[nH]cnc2o1 | 3.74 | –
O=C(NC1CCCCC1)C1CCCN(S(=O)(=O)c2ccc(Br)s2)C1 (stereo unspecified) | 12.5 | –
CCOC1=C2CN(S(=O)(=O)c3ccc(C)cc3)[C@H](c3cccs3)C[C@H]2[C@H]2C(=O)N(c3ccccc3)C(=O)[C@H]2C1 | 19.3 | –
CCCN(CC(=O)Nc1ccccc1C)C(=O)c1cc(=O)[nH]c2ccccc12 | 0.788 | –
CCN1CCN(CCCCOc2ccccc2F)CC1 | 0.199 | –
CC(C)CN1C(=O)CN(S(C)(=O)=O)CC1(C)C(=O)NCc1ccccc1 (stereo unspecified) | 18.3 | –
CC1=NN(c2cccc(Cl)c2)C(=O)C12CC(C)=C(C)CS2 (stereo unspecified) | – | 10 µM (active)
COc1ccc(C2(c3ccc(OC)cc3)NC(=O)N(CC(=O)Nc3cc(C)on3)C2=O)cc1 | -19 | –
COc1ccc(Cl)cc1NC(=O)CN(C)C(=O)c1cc2ccccc2cc1OC | – | 10 µM (active)
O=C(Nc1ccc(Cl)cn1)c1ccc2c(c1)OCCO2 | – | 7.08 µM (active)
CC1=C(C(=O)N2CCOCC2)CC(CC(=O)NCC2CCCCC2)C(=O)N1Cc1ccc(F)cc1 (stereo unspecified) | 3.52 | –
Fc1ccc(-c2ccc(CNCc3ccccn3)o2)cc1Cl | -18.3 | –
O=C(NCc1ccccc1)C1=C[C@@H](c2ccccc2)C[C@@H](OCCCCO)O1 | 10.3 | –
C[C@H]1CN([C@@H](C)CO)C(=O)c2cc(Br)cnc2O[C@H]1CN(C)S(=O)(=O)c1cccs1 | 5.81 | –

SMILES | activity change, negative = inhibition [%] | Potency
COc1ccc([C@H]2N[C@]3(CCCN(CC4CCCCC4)C3=O)[C@H]3C(=O)N(C)C(=O)[C@@H]23)cc1 | -0.512 | –
COCCNC(=O)C1C(=O)Nc2ccccc2C(=O)N1c1ccc2c(c1)OCCO2 (stereo unspecified) | 15.6 | –
CSc1ccc(CN2CCC2(C)C(=O)Nc2ccc(C)c(O)c2)cc1 (stereo unspecified) | -23.4 | –
CCCNC(=O)C1(C)CCN1C(=O)Cc1ccc(-c2ccccc2)cc1 (stereo unspecified) | -12.2 | –
O=[N+]([O-])c1ccc(CN2CC(N3CCC(c4ccccc4)CC3)CS2(=O)=O)cc1 (stereo unspecified) | -15.4 | –
O=C(COC(=O)c1cccc(Cl)c1Cl)NC1CCCCCC1 | -2.12 | –
N#C/C(=C(/O)COC(=O)COc1ccc(Cl)cc1)c1nc2ccccc2[nH]1 | – | 10 µM (active)
Cc1ccc(S(=O)(=O)N(C)C)cc1NC(=O)COC(=O)c1c(C)noc1C | 2.65 | –
CN(Cc1ccccc1F)C(=O)C(Cc1ccccc1)NC(=O)c1ccccc1 (stereo unspecified) | – | 11.2 µM (active)
COc1ccc(-c2[nH][nH]c(=O)c2NC(=O)c2ccc([N+](=O)[O-])cc2)cc1 | 29.1 | –
CCCCNC(=O)C[C@@H]1C[C@@]2(C(=O)OC)CC(C)(C)CC=C2N(Cc2ccco2)C1=O | -13.8 | –
OC(COc1ccc(F)cc1Cl)CN1CCc2ccccc2C1 (stereo unspecified) | – | 10 µM (active)
C[C@H](CO)N1C[C@H](C)[C@@H](CN(C)C(=O)c2cccc(F)c2)Oc2cc(-c3cncnc3)ccc2S1(=O)=O | 18 | –
CCC(=O)N1CCCC1(C)C(=O)Nc1ccc2c(c1)CCN2C(C)=O (stereo unspecified) | 20.5 | –
CC(C)c1ccc(CC(=O)N2CCC2(C)C(=O)NS(=O)(=O)c2ccc(C(C)(C)C)cc2)cc1 (stereo unspecified) | -23.7 | –
Cc1cccc(NS(=O)(=O)c2ccc(C)c(C(N)=O)c2)c1 | 8.25 | –
Cc1ccc(NC(=O)Cn2cnc3nc4c(cc3c2=O)CCCC4)cc1Cl | 2.73 | –
Cc1ccc(-c2noc(CC(c3ccccc3)c3ccccc3)n2)cc1 | – | 5.62 µM (active)
O=[N+]([O-])c1cc(Br)c(O)c(/C=N/Nc2nc3ccccc3s2)c1 | – | 4.47 µM (active)
CC1(C(=O)Nc2ccc3c(c2)OCCO3)CSCC(=O)N1CCOc1ccccc1 (stereo unspecified) | -16.3 | –
CCCNC(=S)N1CCC(NC(=O)c2ccc(OC)cc2)CC1 | 2.99 | –

SMILES | activity change, negative = inhibition [%] | Potency
CCCCCn1nnnc1C1c2ccccc2C(=O)N1Cc1ccco1 (stereo unspecified) | 15.6 | –
Cc1ccc(/C=C2\SC(=S)N(CCC(=O)Nc3ccc(O)cc3)C2=O)cc1 | -7.25 | –
Cc1ccc(OCC(=O)Nc2ccc(N3CCN(C(=O)c4ccco4)CC3)cc2)c(C)c1 | – | 7.94 µM (active)
CC(C)(C)c1ccc(S(=O)(=O)NC(=O)C2(C)CCN2C(=O)CC2CC2)cc1 (stereo unspecified) | -9.62 | –
CC(C)C1Cc2[nH][nH]c(=O)c2C(c2ccc(Cl)cc2)O1 (stereo unspecified) | -18.5 | –
O=C(NCc1ccc2c(c1)CCN2C(=O)c1ccccc1)c1ccccc1 | 0.837 | –
COc1c(Cl)cc(C(=O)Nc2ccc(Cl)cn2)cc1Cl | 8.31 | –
COc1cccc(NC(=O)[C@H](Cc2c[nH]c3ccccc23)NC(=O)[C@@H]2Cc3ccccc3CN2)c1 | – | 3.98 µM (active)
COc1ccc(CN2C[C@H]3CON(C)[C@H]3C[C@H]2c2ccc(-c3cccc(F)c3)cc2)cc1 | 11.3 | –
COc1ccc(NC(=O)C2=NNC(=O)CC2)cc1S(=O)(=O)N1CCCCC1 | 33.5 | –
COc1ccc(C2=Nc3ccccc3NC(=O)C2N(C(=O)c2cc3ccccc3[nH]2)c2ccccc2)cc1 (stereo unspecified) | -2.32 | –
CCOc1ccc(OCC)c(NC(=O)CN(C)S(=O)(=O)c2cccc3nsnc23)c1 | – | 6.31 µM (active)
COc1ccc(CN2CCn3ncc(C(=O)Nc4ccc(Cl)cc4Cl)c3C2=O)cc1 | -16.2 | –
COc1ccccc1N(C)S(=O)(=O)c1ccc(C(=O)NC2CCCCCC2)cc1 | – | 10 µM (active)
Cc1ccc([N+](=O)[O-])cc1S(=O)(=O)N1CCCN(C)CC1 | -5.16 | –
Cc1ccc(-c2nc3c(Cl)cc(C(F)(F)F)cn3c2Cc2cccc(Cl)c2)cc1 | 8.32 | –
CCn1c(SCC(=O)N2CCCC2=O)nc2ccccc21 | -4.71 | –
CCNC(=O)C1(C)CCCN(Cc2noc(-c3ccccc3OC)n2)C1 (stereo unspecified) | -13.4 | –
CCNC(=O)CCc1nc(-c2ccc(C)cc2)no1 | 5.28 | –
